An excerpt weighted towards active compounds, which were near 3.6% of everything screened.
Epigenetic reg – regulators of epigenetic silencing causing reporter derepression in mouse cells | murine LDR cells, GFP reporter derepression, 30 h | Potency, µM (titrated, usually from 53.9 µM), for inactives: top-dose GFP activation, actives largely listed as activators | 0.2% of 280,000 active | AID 1865; also: % of control where 0% means no effect; nearly all actives have a fitted effect of over 60% in size
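Derepression of a silenced CMV-GFP reporter in murine LDR cells is scored by enumerating GFP-positive cells with a laser-scanning microplate cytometer after 30 hours of treatment at 37 C.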
Sfp inh – Sfp phosphopantetheinyl transferase inhibition | 3.5% of 310,000 active | Potency, µM, for inactives: largest response in the series, negative = inhibition, actives largely listed as inhibitors | Biochemical Sfp PPTase activity, qHTS | AID 1490;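 also: the enzyme is Sfp with the accession as filed and its product quenches rhodamine fluorescence; 0% = enzyme reaction without inhibitor and -100% = no enzyme wells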
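Sfp 15 nM + cpd, 15 min RT; start w/ rhodamine-CoA 5 uM, BHQ-2-YbbR 12.5 uM (final); 50 mM Hepes pH 7.6, 10 mM MgCl2, 0.01% NP-40, 0.01% BSA; read 525/598 nm at 0 and 30 min.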
KAT2A inh – inhibitors of human GCN5L2 histone acetyltransferase; Q92830; GCN5L2 HAT assay, ThioGlo1 CoA-SH fluorescence; Potency, µM (doses to about 58.9 µM), for inactives: at the highest dose activity change, negative = inhibition, actives largely listed as inhibitors; 0.21% of 390,000 active; AID 504327; also: % is scaled to controls: 0 for no effect and ±100 for the full control effect
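Fluorescence readout, Ex340nm/Em540nm: ThioGlo1 (50uM final) reacts with free CoA thiol released as 20nM GCN5L2 acetylates H3(1-25) peptide (75uM) using acetyl-CoA (70uM). Compound and enzyme sat 15 min beforehand; 20 min room-temperature reaction.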
NPSR antag – neuropeptide S receptor (human) antagonism, cAMP; CHO-NPSR cells, cAMP TR-FRET, antagonist mode; Potency, µM (top dose mostly 38.3 µM), for inactives: at the highest dose activity change, negative = inhibition, hits mostly inhibitors; 1% of 220,000 active; AID 1461; also: % is scaled to controls: 0 for no effect and ±100 for the full control effect; nearly all actives have a fitted effect of over 50% in size
Target sequence (Q6W5P4 whole entry, looked up): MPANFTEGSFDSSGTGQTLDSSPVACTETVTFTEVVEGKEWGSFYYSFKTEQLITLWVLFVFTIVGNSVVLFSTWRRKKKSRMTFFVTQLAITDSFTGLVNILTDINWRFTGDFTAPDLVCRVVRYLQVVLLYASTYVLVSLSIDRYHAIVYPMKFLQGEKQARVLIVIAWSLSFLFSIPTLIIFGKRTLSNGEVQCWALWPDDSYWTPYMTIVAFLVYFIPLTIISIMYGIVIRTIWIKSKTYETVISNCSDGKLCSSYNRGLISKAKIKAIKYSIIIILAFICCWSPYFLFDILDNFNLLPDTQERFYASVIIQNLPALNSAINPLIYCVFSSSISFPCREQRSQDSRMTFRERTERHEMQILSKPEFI
IMPase Li inh – IMPase inhibition in cells with lithium potentiation | Potency, µM (doses to about 59.4 µM), inactives show at the highest dose activity, negative = IMPase inhibition, usual class: inhibitors | AID 1457 | 0.35% of 210,000 active | CHO-M1 cells, IP1 TR-FRET (IP-One), carbachol + lithium;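 also: IP1 builds up when IMPase is blocked and the TR-FRET signal falls; plate controls were basal vehicle for no effect and high inhibitor control for full effect; nearly all actives have a fitted effect of over 50% in size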
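CHO-M1, 2000 cells/well, 16–30 h culture; cpd + low Li+, 30 min 37C; lysis with d2-IP1/Eu-anti-IP1 Ab, 10 min RT; TR-FRET 665/620 ratio and 620 channel; AC50 via Hill.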
KDM4E inh – blocks human JMJD2E demethylase activity; 1.6% of 230,000 active; JMJD2E catalytic domain, FDH-coupled NADH fluorescence (FDH is formaldehyde dehydrogenase); Potency, µM (highest dose often 57.1 µM), for inactives: at the highest dose activity change, negative = inhibition, most hits filed as inhibitors; B2RXH2; AID 2147; active = well fitted inhibition curve with a large enough effect, not every such curve was filed as active; inconclusive = small, poorly fitted or top-dose-only effect, or another doubt; inactive = no such curve, though single readings can be large or run the other way;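 also: 0% = wells with enzyme and -100% = buffer wells without enzyme; nearly all actives have a fitted effect of over 50% in size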
Target sequence (B2RXH2 1-337 limits assumed): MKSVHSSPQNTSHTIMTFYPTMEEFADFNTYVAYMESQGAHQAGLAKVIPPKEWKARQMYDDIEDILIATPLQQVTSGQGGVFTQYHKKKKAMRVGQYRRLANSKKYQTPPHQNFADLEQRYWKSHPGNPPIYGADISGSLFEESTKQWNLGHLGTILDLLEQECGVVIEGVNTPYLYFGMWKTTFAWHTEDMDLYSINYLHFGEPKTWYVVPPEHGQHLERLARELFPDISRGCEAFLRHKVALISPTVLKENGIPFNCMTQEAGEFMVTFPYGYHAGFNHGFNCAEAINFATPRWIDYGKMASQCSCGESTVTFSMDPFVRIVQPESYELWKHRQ
* hit, by the source's call; ? = inconclusive; · = no result shown; [ ] = remark or other dose. Unless noted, calls follow the shape of the dose curve; as a rule, active = well fitted curve in the direction sought with a large enough effect; inconclusive = small, poorly fitted or top-dose-only effect, or another doubt; inactive = no such curve, though single readings can be large; an effect the other way counts as inactive or inconclusive. Potency is read from the fitted curve at half-maximal effect.

SMILES	Epigenetic reg	Sfp inh	KAT2A inh	NPSR antag	IMPase Li inh	KDM4E inh
Cc1c(NC(=S)N/N=C/c2ccc(Br)cc2)c(=O)n(-c2ccccc2)n1C	-1%	18%	-3%	13%	·	2%
CC(C)CCN(C(=O)Nc1ccc(Cl)c(Cl)c1)C1CCN(C(C)C)CC1	-1%	·	-2%	·	·	·
Cc1nc(Nc2nc3ccccc3o2)nc(C)c1C	2%	8%	-5%	18%	3%	10%
COc1cccc(Cn2c(=O)c(-c3ccc(F)cc3)nc3cnc(N4CCNCC4)nc32)c1	·	?	-16%	·	6%	·
Cc1ccccc1OCC(O)CN1CCN(CCN2C(=O)c3cccc4cccc(c34)C2=O)CC1 (stereo unspecified)	-1%	12%	-6%	20%	10%	?
CCc1nnc(NC(=O)c2nc(S(=O)(=O)Cc3ccccc3)ncc2Cl)s1	·	?	3%	·	·	·
Cc1ccc(N=C2C(=S)N(c3ccc(C)cc3)C(=N)N2/N=C/c2ccc(Cl)cc2)cc1	0%	40µM*	-5%	-17%[46.1 µM]	4%	-3%
Cc1cc(NCCCCO)n2c(nc3ccccc32)c1C#N	-2%	-11%	-10%	-19%[46.1 µM]	-1%[38.3 µM]	?
Cc1ccc(N2C(=O)/C(=C\c3ccco3)SC2=S)cc1	0%	14µM*	?	-20%[46.1 µM]	-7%[38.3 µM]	-3%
CCc1ccc(C(=O)CSc2ncn[nH]2)cc1	1%	71µM*	?	6%[46.1 µM]	-9%[38.3 µM]	?
CS(=O)(=O)c1sc2nc(-c3cccs3)cc(-c3ccccc3)c2c1N	-1%	10µM*	?	10µM*	?	?
O=C(Nc1cc(S(=O)(=O)N2CCOCC2)ccc1O)c1ccco1	0%	56µM*	-20%	2%[46.1 µM]	-3%[38.3 µM]	-6%
O=c1[nH]c2cc3c(cc2cc1CN(Cc1cccnc1)C(=S)NCc1ccco1)OCO3	0%	40µM*	-2%	39%	12%	?
CCCOC(=O)c1c(NC(=O)/C=C/c2cnn(C)c2C)sc(C(=O)OCC)c1C	0%	2%	-5%	?	-3%[38.3 µM]	?
CC(C)N=C(N)/N=C(\N)Nc1ccc(Cl)cc1	0%[16.9 µM]	11%	7%[21.4 µM]	·	-2%	4%[25.5 µM]
CC1OC(Oc2c(-c3cc(O)c(O)c(O)c3)oc3cc(O)cc(O)c3c2=O)C(O)C(O)C1O (stereo unspecified)	3%	7.9µM*	-9%	-8%[7.67 µM]	·	3%
COC(=O)C/C=C\[C@@H](C)[C@@H](/C=N\OC[C@@H]1O[C@H](c2ccccc2)C=C[C@@H]1Oc1ccc(OC)cc1)NS(=O)(=O)c1ccc(C)cc1	1%[10.1 µM]	-2%	·	·	·	·
O=[N+]([O-])c1ccc2nc(-c3ccncc3)[nH]c2c1	2%	6%	2%	8%	·	2%
O=C1C[C@H](c2ccc3ccccc3c2)N1S(=O)(=O)c1ccccc1[N+](=O)[O-]	·	-9%	·	·	·	·
CC(=O)Nc1ccc(OC(C)=O)cc1	·	-1%	4%	·	·	·
c1ccc(-c2ccc(-c3ccccn3)nn2)nc1	0%	16µM*	-4%	-8%[46.1 µM]	-6%[38.3 µM]	?
O=C(O)/C=C/C(=O)NCCc1cccc(Cl)c1	-1%	11%	-19%	-8%	·	11%
Cc1ccc(C(=O)c2oc3ccccc3c2NC(=O)c2cc(-c3ccccc3)on2)cc1	-2%	·	-8%	·	·	·
COc1ccc(C2=Nn3c(nnc3-c3cccc(OC)c3OC)SC2)c(OC)c1	·	-4%	·	·	·	·
O=C(Nc1ccc(Cl)c(-c2nc3ccccc3o2)c1)c1cccc2c(Cl)cccc12	1%	·	-7%	·	·	·
SMILES	Epigenetic reg	Sfp inh	KAT2A inh	NPSR antag	IMPase Li inh	KDM4E inh
CCCCNc1ccc2c3c(cccc13)C(=O)N(CCCC)C2=O	3.2µM*	28µM*	-8%	?	·	6%
CCN1CCC2(CC1)N=C(c1ccc(F)cc1)C(=S)N2	5%	22µM*	-11%	-12%	21%	?
CCn1c(C)cc(/C=C2/NC(=O)N(c3ccccc3)C2=O)c1C	1%	-7%	-11%	-40%	1%	25µM*
NN1C(=O)/C(=C2/Sc3ccccc3N2CCCS(=O)(=O)O)SC1=S	·	-16%	-15%	·	·	·
CC1Cc2nc(SCC(=O)NC3CCCCC3)n(C)c(=O)c2S1 (stereo unspecified)	1%	20µM*	-29%	-3%[46.1 µM]	23%[38.3 µM]	?
CCN1/C(=C\C(=S)Nc2ccccc2)Sc2ccccc21	0%	20µM*	-12%	24%	19%	-12%
Cc1ccc(/C([O-])=C(/C(=S)NCCN2CCOCC2)[n+]2ccccc2)cc1[N+](=O)[O-]	1%	20µM*	-3%	0%	19%	-4%
CC1CN(c2oc(-c3cccs3)nc2C#N)CC(C)O1 (stereo unspecified)	0%	0%	19%	-12%[46.1 µM]	-29%[38.3 µM]	?
CC(C)N(CC#CC(O)(c1ccccc1)c1ccccc1)CCO	0%	3%	-3%	4%	20%	0%
Cc1ccc(-n2c(C)cc(C3N=C(N)Nc4nc5ccccc5n43)c2C)c(C)c1 (stereo unspecified)	-1%	?	-2%	10µM*	41%[38.3 µM]	-5%
Cn1c(=O)[nH]c(=O)c2c1nc(SCCO)n2CC(O)COc1ccccc1 (stereo unspecified)	0%	5µM*	-22%	4%	-6%	5%
O=P(O)(O)OP(=O)(O)O	·	15%	-15%	·	13%	·
COc1ccc(C)cc1-n1nnnc1SCC(=O)NC(=O)NCc1ccco1	0%	16µM*	?	-17%[46.1 µM]	14%[38.3 µM]	-6%
COc1ccc(-c2ccc(C)cc2)cc1C1C2C=CCC(C)C2C(=O)N1Cc1ccccc1 (stereo unspecified)	·	-4%	·	·	·	·
COc1ccc(N2C(=O)CC(Sc3ccccc3C(=O)O)C2=O)c([N+](=O)[O-])c1 (stereo unspecified)	1%	14µM*	0%	11%	8%	-8%
COc1ccc(NC(=O)C2CCCN(C(=O)c3cnn(-c4ccccc4)c3-n3cccc3)C2)cc1 (stereo unspecified)	0%	·	-1%	·	·	·
NC1=NC[C@@H](Cc2ccc(O)cc2)N1CCCCC1CCCCC1	-1%	4%	-5%	5µM*	·	7%
NC(=O)CSc1ncnc2c1oc1ccccc12	-1%	24%	0%	?	13µM*	1%
Cc1ccc(/C=N/NC(=O)c2ccccn2)o1	2%	56µM*	29%	17%	0%	-12%
COC1C=CO[C@@]2(C)Oc3c(C)c(O)c4c(O)c(c(C=NN5CCN(C)CC5)c(O)c4c3C2=O)NC(=O)/C(C)=C\C=CC(C)C(O)[C@@H](C)C(O)C(C)[C@H](OC(C)=O)C1C (stereo partly specified)	1%	-22%	-13%	·	11%	13µM*
N#Cc1cccc(N=c2ssnc2Cl)c1	1%	7.9µM*	6.3µM*	-45%	-5%	-22%
C/C(=N/NS(=O)(=O)c1ccc(C)cc1)P(=O)(O)O	·	·	·	·	-12%	·

Screening results from PubChem BioAssay.
